HIF activator – HIF pathway transcriptional activation; activation, % at 7.5 µM (by protocol); U2OS HRE-luciferase reporter, luminescence; normalized: DMSO 0%, desferrioxamine 100%; hit rate 0.32% among 300,000;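 active = mean activation of at least 10% of the iron chelator positive control signal, with at least half of replicates also reaching 10%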
ALR inh – human ALR oxidase inhibition via reduced H2O2; P55789; purified ALR, DTT oxidation, H2O2 HRP-luminol luminescence; inhibition, % (no concentration beside the values); hit rate 3.8% among 290,000;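 active = mean replicate inhibition above about 79%, with every replicate also reaching it, limit read from the data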
Target sequence (P55789 whole entry, looked up): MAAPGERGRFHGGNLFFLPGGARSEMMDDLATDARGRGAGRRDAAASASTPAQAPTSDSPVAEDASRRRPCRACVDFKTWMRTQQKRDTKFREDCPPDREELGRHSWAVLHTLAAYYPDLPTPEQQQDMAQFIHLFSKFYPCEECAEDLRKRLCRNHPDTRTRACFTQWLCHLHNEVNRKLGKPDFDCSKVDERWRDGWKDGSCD
AI-2 QS modul – modulators of Vibrio harveyi AI-2 quorum sensing system. Vibrio harveyi JMH597 AI-2 luminescence/OD600 ratio, 9 h; hits give low values; strain lacks LuxN and CqsS sensors; 0 = neutral-control median. activity change, % at 7.5 µM. hit rate 0.4% among 300,000. AID 2094; in the data active = activity change below about -75%, passing the limit was not always enough;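 also: luminescence divided by OD600 gain over 9 h not by final OD600 alone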
Mot1-301 SUMO – SUMOylation pathway inhibition by Mot1-301 growth rescue. hit rate 1% among 320,000. S. cerevisiae Mot1-301 growth rescue, ATP luminescence, 38.5C; percent above DMSO median, 100 means doubled. growth rescue, % at 18.8 µM. AID 2716;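 active = every valid replicate shows activation above 250% relative to neutral control wells; inactive = the rest, any valid replicate at or below 250%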;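 also: OY570 slx delta 5 strain wells were the positive control but not used for scaling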
* hit, by the source's call. Hits are enriched below; roughly 4.8% of the tested compounds scored in any of these assays.

`COc1cc(NCCCCCCCN)c2ncccc2c1` gave HIF activator 0, ALR inh 96*, AI-2 QS modul 18 and Mot1-301 SUMO 41.
CC(C)C(=O)Nc1nnc(NC(=S)Nc2ccccc2)s1 was read as HIF activator 3, ALR inh 82*, AI-2 QS modul 21 and Mot1-301 SUMO -5.
`O=C(CCN1C(=O)/C(=C/c2cccs2)SC1=S)Nc1ccc(C(=O)O)c(O)c1` gave HIF activator 0, ALR inh 79*, AI-2 QS modul 19 and Mot1-301 SUMO 9.
COc1ccc(NC2CCCN(C(=O)CSc3ccccc3)C2)cc1 (configuration not stated) was read as HIF activator 0, ALR inh 99*, AI-2 QS modul 27 and Mot1-301 SUMO -25.
Screening O=C(NCCc1ccc(Cl)cc1)c1ccc2c(c1)OCCO2 returned HIF activator -4, ALR inh 7, AI-2 QS modul 11 and Mot1-301 SUMO -32.
For Cc1ccccc1CN1CCN(c2ccc(S(=O)(=O)N3CCCC3)cn2)CC1 the results were ALR inh -8 and Mot1-301 SUMO -6.
`COc1ccc([C@@H]2CC(=O)c3c(O)cc(O[C@@H]4O[C@H](CO[C@@H]5O[C@@H](C)[C@H](O)[C@@H](O)[C@H]5O)[C@@H](O)[C@H](O)[C@H]4O)cc3O2)cc1O` gave HIF activator 0, ALR inh 43, AI-2 QS modul 24 and Mot1-301 SUMO 0.
For O=C(OCC(=O)N1CCN(C(=O)c2ccco2)CC1)c1cc(-c2ccco2)nc2ccccc12 the results were HIF activator 1, ALR inh 93*, AI-2 QS modul 18 and Mot1-301 SUMO 4.
For O=C(CN1CCCC1)N1CCCc2ccccc21 the results were HIF activator -1, ALR inh -3, AI-2 QS modul 12 and Mot1-301 SUMO -5.
For CC(C)N(CCO)C(=O)C(c1ccccc1)c1ccccc1 the results were HIF activator 0, ALR inh 0, AI-2 QS modul 13 and Mot1-301 SUMO 4.
`COc1ccc(CNCc2c(O)c(Cl)cc3c(C)c(C)c(=O)oc23)c(OC)c1` gave HIF activator 0, ALR inh 7, AI-2 QS modul 18 and Mot1-301 SUMO 4.
Screening O=C(C1CCC(CNc2c(N3CCCCC3)c(=O)c2=O)CC1)N1CCCCC1 (configuration not stated) returned HIF activator 0, ALR inh -6, AI-2 QS modul 30 and Mot1-301 SUMO -16.
Screening Nc1ccc(NC(=O)NC2CCCCC2)cc1 returned HIF activator 1, ALR inh 99*, AI-2 QS modul 11 and Mot1-301 SUMO 53.
`NNC(=O)c1cccc(COc2ccccc2Br)c1` gave HIF activator 3, ALR inh 98*, AI-2 QS modul 19 and Mot1-301 SUMO 32.
Screening Cn1c(=O)n(C)c2cc(N3CCCC3)c(NC(=O)c3cccc(F)c3)cc21 returned HIF activator 0, AI-2 QS modul 1 and Mot1-301 SUMO 14.
Screening COC(=O)Nc1ccc(S(=O)(=O)N(C)C)cc1 returned HIF activator 29*, ALR inh 9, AI-2 QS modul 24 and Mot1-301 SUMO 11.
For CCn1c(-c2ccccc2)csc1=Nc1ccc(O)cc1 the results were HIF activator 0, ALR inh 99*, AI-2 QS modul -26 and Mot1-301 SUMO -5.
Screening COc1cccc(-c2csc(NNC(=O)c3cccs3)n2)c1 returned HIF activator 0, ALR inh 96*, AI-2 QS modul inconclusive and Mot1-301 SUMO -5.
For COc1ccc(C(=O)NCCNc2nc3ccc(C)cc3cc2C#N)cc1OC the results were HIF activator 0, ALR inh 90*, AI-2 QS modul 3 and Mot1-301 SUMO 40.
`O=C(O)c1ccc2c(c1)C(=O)N(Cc1ccc3c(c1)OCO3)C2=O` gave HIF activator 0, ALR inh 87* and AI-2 QS modul 24.
Screening COc1cccc(CNC(=O)CCCc2nnc3n(C)c(=O)c4sccc4n23)c1 returned HIF activator 0, ALR inh 4, AI-2 QS modul 21 and Mot1-301 SUMO 3.
For O=C(O)c1cnc(-c2ccccc2)nc1Sc1cccc(Cl)c1 the results were HIF activator 1, ALR inh 96*, AI-2 QS modul 50 and Mot1-301 SUMO -9.
CCN(CC)c1ccc(NC(=O)c2cnc3ccccn3c2=O)c(C)c1 was read as HIF activator 0, ALR inh 99* and Mot1-301 SUMO 10.

High-throughput results from PubChem BioAssay.
